From PubChem BioAssay AID2289 (National Center for Advancing Translational Sciences (NCATS), 2010)
About 3,300 (0.97%) of roughly 340,000 compounds were called active. About 9% were inconclusive and are not listed. Calls follow the shape of the dose curve; as a rule, active = well fitted inhibition curve with a large enough effect; inconclusive = small, poorly fitted or top-dose-only effect, or effect the other way; inactive = flat fitted curve, though single readings scatter. The list shows a part of the results.

Experiment: qHTS Assay for Modulators of miRNAs and/or Inhibitors of miR-21; also: nearly all actives have a fitted effect of over 55% in size
Settings: HeLa miR-21-FLuc reporter, luciferase luminescence, 48 h; actives lower the signal
In short: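 HeLa miR-21-FLuc reporter line, endogenous miR-21; 2000 cells/well in DMEM/10% FBS; compound titration up to ~40uM final, 48 h, 37 degree Celsius; luciferase detection reagent, 15 min lysis, CCD luminescence.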
Potency is read from the fitted curve at half-maximal effect.

Potency, active:
O=C1c2ccccc2C(=O)c2cc(NC(=O)C3CC3)ccc21 0.736 µM, CC(=O)Nc1ccc2nc(-c3cccs3)[nH]c2c1 9.27 µM, CCCOc1cccc(C(=O)Nc2ccc(Br)cc2F)c1 1.85 µM, CCn1c(/C=C/c2c[nH]c3ccccc23)nc2ccccc2c1=O 0.414 µM, CCSc1nc2c(cnn2-c2ccccc2)c(=O)n1N 2.33 µM, COc1ccc(/C=N/N=C2/SCC(=O)N2Cc2ccccc2)cc1 2.07 µM, CC(C)(C)CC(=O)Nc1nnc(-c2cccs2)s1 1.31 µM, COc1cccc(N=Nc2c(N)[nH][nH]c2=O)c1 7.36 µM, CCCc1ccc(-c2cc(NC(=O)CSc3n[nH]c(N)n3)n(-c3ccccc3)n2)cc1 18.5 µM, Cc1ccccc1Nc1c(-c2ccc(N3CCOCC3)cc2)nc2cnccn12 4.65 µM, O=C(CSc1nnc(-c2ccccc2Cl)o1)N1CCOCC1 3.69 µM, Brc1ccc(/C=N/Nc2nc3ccccc3o2)cc1 1.04 µM, COc1ccc(NC(=O)C2C3CC/C=C\CCC32)cc1 (stereo not drawn) 6.56 µM, COc1ccc2c(c1)CC/C(=C\c1ccc(C)o1)C2=O 2.93 µM, CC(C)OC(=O)CSc1nc(N)c(C#N)cc1C#N 5.85 µM, Cc1[nH]c2ccccc2c1N=Nc1cccc(C(=O)O)c1 1.85 µM, Cc1ccc(-c2nc(-c3ccncc3)no2)cc1 1.47 µM, COc1ccc(-c2cc(CS(=O)(=O)c3ccccc3)on2)cc1 4.65 µM, c1ccc(-c2ccc(-c3ccccn3)s2)nc1 0.736 µM, Cc1sc(NC(=O)C2C3CCC(O3)C2C(=O)O)nc1-c1ccc(CC(C)C)cc1 (stereo not drawn) 3.69 µM, Clc1c(CSc2nc3ccccc3o2)nc2sccn12 1.12 µM, N#Cc1c(/N=C/c2cccs2)sc2c1CCCCC2 0.464 µM, CC(=O)N=C(N)Sc1nc2ccccc2[nH]1 2.33 µM, CCOc1ccc(-c2cc(NC(=O)Nc3ccccc3Cl)c(C(=O)OC)s2)cc1 5.85 µM, Cc1ccc2c(CN3CCC(C)CC3)cc(=O)oc2c1C 7.36 µM, O=C(c1cc(-c2cccc(Cl)c2)on1)N1CCCC1 3.69 µM, COC(=O)c1c(-c2ccncc2)csc1NC(=O)c1ccoc1C 1.85 µM, COc1cc(SC)ccc1C(=O)Nc1ncc(Cl)cc1Cl 1.85 µM, O=C1CCn2nc(-c3ccc(Cl)cc3)cc2N1 6.56 µM, O=C(Nc1ccccc1)OCc1cc(-c2ccccc2Cl)on1 11.7 µM, COc1ccc(-c2nn(-c3ccccc3)cc2N)cc1 3.69 µM, Cc1ccc(OC(=O)c2cccc(S(=O)(=O)N(C)C)c2)c(-n2nc3ccccc3n2)c1 5.85 µM, C=CCn1c(C)csc1=Nc1ccc(C(C)=O)cc1 10.4 µM, COc1ccc(-c2noc(-c3ccccc3Cl)n2)cc1OC 1.47 µM, CC1CC1c1ccc(/C=C(\C#N)C(=O)Nc2ccccc2Cl)o1 (stereo not drawn) 14.7 µM, O=C(/C=C/c1ccccc1[N+](=O)[O-])Nc1cccnc1 7.36 µM, Cc1cc(-c2ccccc2)nc(-c2ccccc2)c1C 7.36 µM, C#CCn1c(COc2ccccc2C)nc2ccccc21 5.85 µM, O=C(Nc1ccc(Br)cn1)c1cccc(-c2cc3ccccc3oc2=O)c1 3.69 µM, O=c1[nH]cnc2scc(-c3ccc(-c4ccccc4)cc3)c12 0.521 µM, Cc1[nH]c2ccccc2c1/C=N/Nc1cccc(C(=O)O)c1 7.36 µM, CCc1cc2c(SCC(=O)c3ccccc3)ncnc2s1 8.26 µM, CCOC(=O)C1=C(CSc2nc(-c3ccccc3)ccc2C#N)OC(N)=C(C#N)C1c1ccc(OC)cc1 (stereo not drawn) 11.7 µM, Cc1nn(C)cc1/C=C/C(=O)c1ccc(O)cc1 13.1 µM, CC(C)(C)c1ccc(NC(=O)c2ccc(=O)[nH]n2)cc1 0.826 µM, Cc1ccc(OC(=O)COc2ccccc2C)c(-n2nc3ccccc3n2)c1 4.14 µM, COc1ccc(C2=NN(S(C)(=O)=O)C(c3cccs3)C2)cc1 (stereo not drawn) 2.61 µM, Cc1ccc(-c2nc3cccnc3s2)cc1NS(C)(=O)=O 4.14 µM, CCn1cnc2sc(-c3ccccc3)cc2c1=O 1.47 µM, COc1ccc(N=Cc2nc(-c3ccccc3)oc2OC(=O)c2ccccc2)cc1 1.85 µM, CC(=O)c1sc(N/N=C\c2ccc(Br)cc2)nc1C 5.21 µM, Cc1nc(C)c(-c2ccc(SCc3ccccc3F)nn2)s1 14.7 µM, CC(=O)c1sc(NCc2ccc(C)cc2)nc1C 5.21 µM, COc1ccc(N/C=C\C(=O)c2ccc(C)cc2)cc1OC 14.7 µM, COc1cccc(NC(=O)C(=O)NCCc2ccc(F)cc2)c1 11.7 µM, CN1CCN(c2ccc(NC(=O)c3sc4ccccc4c3Cl)cc2)CC1 1.17 µM, O=C(CNC(=O)c1ccccc1F)c1ccc(Br)cc1 1.47 µM, Fc1cc(Br)ccc1COc1ccc(-c2nnco2)cc1 7.36 µM, O=C1/C(=C\Nc2ccc(Cl)cc2)CCN1c1ncccn1 1.31 µM, O=C(N=C1N=C2C=CC(Br)=CN2Cc2ccccc21)c1ccc([N+](=O)[O-])cc1[N+](=O)[O-] 3.69 µM, Cc1ccc(OCC(=O)Nc2ccccc2[N+](=O)[O-])c(Br)c1 1.31 µM, Cc1ccccc1OCC(O)Cn1nnc2ccccc21 (stereo not drawn) 7.36 µM, COc1ccc(-c2nnc(SCC(=O)Nc3cccc(F)c3)s2)cc1 13.1 µM, O=C(/C=C\c1ccco1)c1ccc(NC(=O)c2ccco2)cc1 13.1 µM, CCC(=O)N1CCc2cc(CNS(=O)(=O)c3ccccc3F)ccc21 6.56 µM, COC(=O)Nc1ccc2c(c1)ncn2C1CCCCC1 18.5 µM, C/C(=N\NC(=O)COc1ccccc1F)c1cc2ccccc2o1 8.26 µM, Cc1cc(C(=O)Nc2ccccc2)oc(=O)c1 6.56 µM, CCN1CCN(c2ncnc3c2cnn3-c2ccc(C)c(C)c2)CC1 1.65 µM, CCOC(=O)c1sc(-c2ccc(OC)cc2)cc1N 0.927 µM, c1ccc(CSc2nnc(-c3ccco3)o2)cc1 13.1 µM, N#Cc1c(NC(=O)C2CC2)sc2c1CCCCC2 8.26 µM, Fc1ccc(OCc2nnc(-c3ccccc3Br)o2)c(Cl)c1 13.1 µM, CN1CCc2c(sc(NC(=O)C3COc4ccccc4O3)c2C(N)=O)C1 (stereo not drawn) 9.27 µM, Cc1sc(NC(=O)c2ccccc2F)c(CN2CCCCC2C)c1C (stereo not drawn) 2.07 µM, Cc1cc(Cl)c2oc(C(=O)NCCC3CCCCO3)c(C)c2c1 (stereo not drawn) 14.7 µM, COc1ccc(/C(C)=N/Nc2ccccc2Cl)c(O)c1 8.26 µM, C/C(=N\NC(=O)c1cccc(N/N=C(\C)c2ccccc2)c1)c1ccccc1 14.7 µM, COc1ccc(-c2nnc(-c3ccc(C)cc3)o2)cc1 2.07 µM, Cc1cc(O)c(-c2cc(C(=O)Nc3cccnc3)[nH]n2)cc1C 0.414 µM, CC(=O)c1ccc(NC(=O)/C(Cl)=C/c2ccccc2)cc1 5.21 µM, O=C(Nc1cc2c(cc1Cl)OCCCO2)c1ccc(F)cc1 3.69 µM, C=CCNC(=O)c1cc(-c2ccccc2O)on1 16.5 µM, CCc1cccc(C)c1NC(=O)Cn1nc(C)n2cccc2c1=O 4.65 µM, COc1cc(O)sc1C=Nc1ccc(Cl)cc1 7.36 µM, Fc1cccc(Cl)c1CNc1n[nH]c(-c2ccco2)n1 7.36 µM, CN(C)CCNC(=O)c1cc2c(s1)-c1ccccc1OC2 13.1 µM, CCc1cc(CNC(=O)CCc2nnc(CCCc3ccccc3)o2)on1 7.36 µM, COc1ccccc1C(=O)Nc1nnc(SCC(=O)NC2CCCC2)s1 0.414 µM, CC1(C)C=Cc2cc3ccc(=O)oc3cc2O1 13.1 µM, CCCc1cc(=O)n2[nH]c(-c3ccccc3)cc2n1 4.14 µM, COc1ccc(-c2nc3c4ccccc4ccn3c2CN2CCOCC2)cc1OC 6.56 µM, CCOC(=O)c1ccc(-c2ccc3c(c2)CCC3)nc1C 1.85 µM, COC(=O)c1sc(-c2ccc(Cl)cc2)cc1N 4.14 µM, COc1ccc(C2=NN(C(C#N)c3ccc(OC)cc3)C(c3ccccc3)C2)cc1 (stereo not drawn) 2.33 µM, Cc1cccc(-c2noc(-c3cc(C(C)C)[nH]n3)n2)c1 0.464 µM, c1ccc(CCSc2nccn2-c2ccccc2)cc1 1.85 µM, Cc1ccc(C2=N/C(=C/N3CCOCC3)C(=O)O2)cc1 6.56 µM, O=C1NC(c2ccccc2Cl)=N/C1=C/c1ccco1 10.4 µM, CCOc1ccc(N=Nc2c(N)[nH][nH]c2=O)cc1 2.93 µM, CC(C)n1cnc2cc(NCc3ccco3)ccc21 11.7 µM, COC(=O)c1ccc(COc2ccc3c(c2)CCC3)o1 5.21 µM, CCc1ccc(OCc2ccc(C(=O)OC)o2)cc1 5.21 µM, CC(=O)Oc1ccc(C(=O)[C@H]2[C@H]3C(=O)N(c4ccc5ccccc5c4)C(=O)[C@H]3[C@@H]3C=CC=NN32)cc1 6.56 µM, CC12CN3CCN(CC(C3)/C1=N\NC(=O)c1ccccc1N)C2 10.4 µM, Cc1ccc(S(=O)(=O)Oc2cccc(/C=N/Nc3ccc(C(=O)O)cc3)c2)cc1 13.1 µM, CCCCn1cnc2sc(-c3ccccc3)cc2c1=O 1.31 µM, O=[N+]([O-])c1ccccc1-c1nc(-c2ccc(Br)o2)no1 1.47 µM
